# Some structures have more than one record in an assay (separate samples or runs), and their calls can disagree. The source made the active and inactive calls. The calls were made as follows: active = hit-call score of the fitted dose curve at least 0.9, where 1 is the maximum; inactive = score below 0.9.
# Experiments:
# [1] = BSK_hDFCGF_SRB: Viability Assessment in the BioMAP Diversity Plus: hDFCGF Assay (AID 2283061); conditions: primary human foreskin fibroblasts;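 also: cells exposed to compound for 24 h before the read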
# Outline: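 Viability was read as total protein: after 10% TCA fixation, wells were stained with 0.1% sulforhodamine B and read at 560 nm. Primary human foreskin fibroblasts were dosed for 24 h, with bidirectional fitting versus DMSO.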
# [2] = read-out: TIMP metallopeptidase inhibitor 1 (TIMP1), TIMP1 (gene 7076); assay: BSK_hDFCGF_TIMP1: BioMAP Diversity Plus: hDFCGF Assay for TIMP metallopeptidase inhibitor 1 (TIMP1) Biomarker Activity (AID 2283062); conditions: primary human foreskin fibroblasts; actives raise or lower the signal
# Outline: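 TIMP-1 measured by ELISA 24 h after chemical dosing of primary human skin fibroblasts, with gain or loss fitted relative to DMSO. Parallel SRB staining (560 nm) monitored overt cytotoxicity.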
# [3] = read-out: Monokine induced gamma interferon (MIG), CXCL9 (gene 4283); assay: BSK_hDFCGF_MIG: BioMAP Diversity Plus: hDFCGF Assay for Monokine induced gamma interferon (MIG) Biomarker Activity (AID 2283063); conditions: primary human foreskin fibroblasts; actives raise or lower the signal
# Outline: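 Human primary foreskin fibroblasts in the hDFCGF system, exposed to test chemical for 24 h; MIG measured by ELISA. Bidirectional curve fitting against DMSO negative control as activity baseline.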
# [4] = read-out: Matrix Metallopeptidase 1 (MMP1), MMP1 (gene 4312); assay: BSK_hDFCGF_MMP1: BioMAP Diversity Plus: hDFCGF Assay for Matrix Metallopeptidase 1 (MMP1) Biomarker Activity (AID 2283064); conditions: primary human foreskin fibroblasts; actives raise or lower the signal
# Outline: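 MMP1 levels quantified by ELISA 24 h after dosing human dermal fibroblast cultures, with parallel SRB total-protein staining for overt cytotoxicity. Data fitted in both directions against DMSO baseline.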
# [5] = read-out: Vascular cell adhesion molecule 1 (VCAM1), VCAM1 (gene 7412); assay: BSK_hDFCGF_VCAM1: BioMAP Diversity Plus: hDFCGF Assay for Vascular cell adhesion molecule 1 (VCAM1) Biomarker Activity (AID 2283065); conditions: primary human foreskin fibroblasts; actives raise or lower the signal;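 as to AC50: VCAM-1 protein level quantified by ELISA after 24 h chemical exposure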
# Outline: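 ELISA readout of VCAM-1 on human dermal fibroblast primary cultures, 24 h after chemical exposure. Gain or loss of signal fitted in both directions against DMSO baseline.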
# [6] = read-out: Plasminogen activator inhibitor-1 (PAI1), SERPINE1 (gene 5054); assay: BSK_hDFCGF_PAI1: BioMAP Diversity Plus: hDFCGF Assay for Plasminogen activator inhibitor-1 (PAI1) Biomarker Activity (AID 2283066); conditions: primary human foreskin fibroblasts; actives raise or lower the signal
# Outline: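 Human skin fibroblast cultures receive chemical for 24 h before PAI-1 is measured by ELISA; signal changes are fitted bidirectionally against DMSO-treated wells.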
# [7] = read-out: Intercellular Adhesion Molecule 1 (ICAM1), ICAM1 (gene 3383); assay: BSK_KF3CT_ICAM1: BioMAP Diversity Plus: KF3CT Assay for Intercellular Adhesion Molecule 1 (ICAM1) Biomarker Activity (AID 2283067); conditions: primary human keratinocytes with fibroblasts; actives raise or lower the signal
# Outline: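 Cell-surface ICAM-1 was measured by ELISA 24 h after dosing primary human skin keratinocytes co-cultured with fibroblasts. Parallel SRB staining tracked overt cytotoxicity. Gain or loss of signal was fitted relative to DMSO.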
# [8] = read-out: Interferon-gamma inducible Protein 10 (IP10), CXCL10 (gene 3627); assay: BSK_KF3CT_IP10: BioMAP Diversity Plus: KF3CT Assay for Interferon-gamma inducible Protein 10 (IP10) Biomarker Activity (AID 2283068); conditions: primary human keratinocytes with fibroblasts; actives raise or lower the signal
# Outline: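 KF3CT co-culture (keratinocytes + foreskin fibroblasts), 24 h compound, IP-10 by ELISA; bidirectional fit vs DMSO baseline.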
# [9] = BSK_KF3CT_SRB: Viability Assessment in the BioMAP Diversity Plus: KF3CT Assay (AID 2283069); conditions: primary human keratinocytes with fibroblasts;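 also: total protein by sulforhodamine B staining as a cytotoxicity measure; read 24 h after compound addition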
# Outline: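 Cytotoxicity was gauged by SRB staining (0.1% SRB, 10% TCA fixation, 560 nm) of parallel cultures at 24 h. The cells were primary human skin keratinocytes co-cultured with fibroblasts, and activity was fitted in both directions against DMSO.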
# [10] = read-out: Interleukin-1 alpha (IL1a), IL1A (gene 3552); assay: BSK_KF3CT_IL1a: BioMAP Diversity Plus: KF3CT Assay for Interleukin-1 alpha (IL1a) Biomarker Activity (AID 2283070); conditions: primary human keratinocytes with fibroblasts; actives raise or lower the signal
# Outline: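 IL-1a was detected by ELISA 24 h after chemical treatment of a co-culture of human skin keratinocytes and foreskin fibroblasts. Gain or loss of signal was fitted against the DMSO baseline.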
# [11] = read-out: TIMP metallopeptidase inhibitor 2 (TIMP2), TIMP2 (gene 7077); assay: BSK_KF3CT_TIMP2: BioMAP Diversity Plus: KF3CT Assay for TIMP metallopeptidase inhibitor 2 (TIMP2) Biomarker Activity (AID 2283071); conditions: primary human keratinocytes with fibroblasts; actives raise or lower the signal
# Outline: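 Measurements come from ELISA detection of TIMP-2 at 24 hours in a dosed human keratinocyte and foreskin fibroblast co-culture. DMSO serves as negative control and baseline.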
# [12] = read-out: Transforming growth factor beta 1 (TGFb1), TGFB1 (gene 7040); assay: BSK_KF3CT_TGFb1: BioMAP Diversity Plus: KF3CT Assay for Transforming growth factor beta 1 (TGFb1) Biomarker Activity (AID 2283072); conditions: primary human keratinocytes with fibroblasts; actives raise or lower the signal
# Outline: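 TGF-b1 ELISA on a 24 h dosed co-culture of human keratinocytes and foreskin fibroblasts; cytotoxicity tracked in parallel cultures by SRB staining.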
# [13] = read-out: C-C motif chemokine 2 (Homo sapiens) (UniProt P13500); assay: BSK_KF3CT_MCP1: BioMAP Diversity Plus: KF3CT Assay for Monocyte Chemoattractant Protein 1 (MCP1/CCL2) Biomarker Activity (AID 2283073); conditions: primary human keratinocytes with fibroblasts; actives raise or lower the signal
# Outline: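 ELISA read-out of MCP-1, 24 h post-dose, in primary human skin keratinocytes co-cultured with fibroblasts. Parallel SRB staining monitors cytotoxicity; changes fitted both directions relative to DMSO.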
# [14] = read-out: Matrix Metallopeptidase 9 (MMP9), MMP9 (gene 4318); assay: BSK_KF3CT_MMP9: BioMAP Diversity Plus: KF3CT Assay for Matrix Metallopeptidase 9 (MMP9) Biomarker Activity (AID 2283074); conditions: primary human keratinocytes with fibroblasts; actives raise or lower the signal;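 as to AC50: MMP9 protein level quantified by ELISA in the co-culture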
# Outline: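 MMP-9 quantified by ELISA after 24 h chemical treatment of primary human skin keratinocyte/fibroblast co-cultures; gain or loss fitted against DMSO, with parallel SRB staining (0.1% SRB, 560 nm) for overt cytotoxicity.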
# [15] = read-out: urokinase plasminogen activator (uPA), PLAU (gene 5328); assay: BSK_KF3CT_uPA: BioMAP Diversity Plus: KF3CT Assay for urokinase plasminogen activator (uPA) Biomarker Activity (AID 2283075); conditions: primary human keratinocytes with fibroblasts; actives raise or lower the signal
# Outline: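 ELISA read-out of uPA 24 h after dosing human skin keratinocytes co-cultured with foreskin fibroblasts. Signal change fitted both ways relative to DMSO; sulforhodamine B on parallel cultures marks overt cytotoxicity.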
# [16] = read-out: CD40, CD40 (gene 958); assay: BSK_LPS_CD40: BioMAP Diversity Plus: LPS Assay for CD40 Biomarker Activity (AID 2283076); conditions: primary human HUVEC with PBMC; actives raise or lower the signal
# Outline: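 In the LPS system of human endothelial cells with peripheral blood mononuclear cells, CD40 levels were read by ELISA 24 h post-treatment. Signal changes in either direction were fitted against the DMSO baseline, with parallel SRB protein staining.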
# [17] = read-out: E-selectin (Homo sapiens) (UniProt P16581); assay: BSK_LPS_Eselectin: BioMAP Diversity Plus: LPS Assay for Eselectin Biomarker Activity (AID 2283077); conditions: primary human HUVEC with PBMC; actives raise or lower the signal
# Outline: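 E-selectin ELISA on LPS-stimulated endothelial cell/PBMC co-cultures, read 24 h post-treatment; gains and losses fitted against DMSO. Parallel SRB staining (0.1% SRB after 10% TCA fixation, 560 nm) flags overt cytotoxicity.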
# [18] = read-out: Interleukin-8 (IL8), CXCL8 (gene 3576); assay: BSK_LPS_IL8: BioMAP Diversity Plus: LPS Assay for Interleukin-8 (IL8) Biomarker Activity (AID 2283078); conditions: primary human HUVEC with PBMC; actives raise or lower the signal
# Outline: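 ELISA read-out of IL-8 after 24 h chemical treatment of LPS-activated endothelial/PBMC human primary co-cultures. Changes either up or down relative to DMSO; overt cytotoxicity checked by sulforhodamine B staining in parallel wells.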
# [19] = BSK_LPS_SRB: Viability Assessment in the BioMAP Diversity Plus: LPS Assay (AID 2283079); conditions: primary human HUVEC with PBMC;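 also: total protein by sulforhodamine B absorbance as a cytotoxicity measure; measured one day after compound addition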
# Outline: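 SRB viability endpoint: cells fixed with 10% TCA, stained with 0.1% SRB, read at 560 nm, 24 h post-dose. HUVEC/PBMC co-culture; signal change in either direction scored relative to DMSO.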
# [20] = read-out: Interleukin-1 alpha (IL1a), IL1A (gene 3552); assay: BSK_LPS_IL1a: BioMAP Diversity Plus: LPS Assay for Interleukin-1 alpha (IL1a) Biomarker Activity (AID 2283080); conditions: primary human HUVEC with PBMC; actives raise or lower the signal
# Outline: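 Readout is IL-1a level by ELISA, 24 h post-dose, fitted as gain or loss relative to DMSO. System: LPS-activated human primary co-culture of vascular endothelium and peripheral blood mononuclear cells, with parallel SRB total-protein cytotoxicity.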
# E-selectin (Homo sapiens), sequence (P16581 whole entry, looked up): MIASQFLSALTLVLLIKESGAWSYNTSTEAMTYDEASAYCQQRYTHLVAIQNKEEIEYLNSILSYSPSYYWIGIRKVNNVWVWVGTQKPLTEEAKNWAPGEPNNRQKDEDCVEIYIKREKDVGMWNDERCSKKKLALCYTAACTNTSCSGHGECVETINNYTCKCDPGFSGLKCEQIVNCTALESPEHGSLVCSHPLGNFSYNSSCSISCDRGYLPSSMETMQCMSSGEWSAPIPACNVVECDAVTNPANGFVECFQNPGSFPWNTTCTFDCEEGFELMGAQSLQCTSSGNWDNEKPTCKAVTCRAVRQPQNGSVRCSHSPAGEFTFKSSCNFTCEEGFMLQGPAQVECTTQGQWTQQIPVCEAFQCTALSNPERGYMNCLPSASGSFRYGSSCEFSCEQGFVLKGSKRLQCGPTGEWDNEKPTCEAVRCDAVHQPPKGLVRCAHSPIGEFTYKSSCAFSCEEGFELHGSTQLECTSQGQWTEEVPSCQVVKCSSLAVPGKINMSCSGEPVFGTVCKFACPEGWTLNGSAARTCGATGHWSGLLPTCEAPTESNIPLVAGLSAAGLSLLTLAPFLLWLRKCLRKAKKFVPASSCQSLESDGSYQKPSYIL
smiles,measurement,setting,value
CC(C)CCCCCCOC(=O)C1CCCCC1C(=O)OCCCCCCC(C)C (stereo not given),outcome,[1],inactive
same,outcome,[2],inactive
same,outcome,[3],inactive
same,outcome,[4],inactive
same,outcome,[5],inactive
same,outcome,[6],inactive
same,outcome,[7],inactive
same,outcome,[8],inactive
same,outcome,[9],inactive
same,outcome,[10],inactive
same,outcome,[11],inactive
same,outcome,[12],inactive
same,outcome,[13],inactive
same,outcome,[14],inactive
same,outcome,[15],inactive
same,outcome,[16],inactive
same,outcome,[17],inactive
same,outcome,[18],inactive
same,outcome,[19],inactive
same,outcome,[20],inactive
CCCCCCOC(=O)CC(CC(=O)OCCCCCC)(OC(=O)CCC)C(=O)OCCCCCC,outcome,[1],inactive
same,outcome,[2],inactive
same,outcome,[3],inactive
same,outcome,[5],inactive
same,outcome,[6],inactive
same,outcome,[7],inactive
same,outcome,[8],inactive
same,outcome,[9],inactive
same,outcome,[10],inactive
same,outcome,[11],inactive
same,outcome,[12],inactive
same,outcome,[13],inactive
same,outcome,[14],inactive
same,outcome,[15],inactive
same,outcome,[16],inactive
same,outcome,[17],inactive
same,outcome,[18],inactive
same,outcome,[19],inactive
same,outcome,[20],inactive
CCCC(CCC)C(=O)O,outcome,[1],inactive
same,outcome,[2],inactive
same,outcome,[3],inactive
same,outcome,[5],inactive
same,outcome,[6],inactive
same,outcome,[7],inactive
same,outcome,[8],inactive
same,outcome,[9],inactive
same,outcome,[10],inactive
same,outcome,[11],inactive
same,outcome,[12],inactive
same,outcome,[13],inactive
same,outcome,[14],inactive
same,outcome,[15],inactive
same,outcome,[16],inactive
same,outcome,[17],inactive
same,outcome,[18],inactive
same,outcome,[19],inactive
same,outcome,[20],inactive
OCCC(F)(F)C(F)(F)C(F)(F)C(F)(F)F,outcome,[1],inactive
same,outcome,[2],inactive
same,outcome,[3],inactive
same,outcome,[5],inactive
same,outcome,[6],inactive
same,outcome,[7],inactive
same,outcome,[8],inactive
same,outcome,[9],inactive
same,AC50,[10],8.32 µM (active)
same,outcome,[10],inactive
same,outcome,[11],inactive
same,outcome,[13],inactive
same,outcome,[14],inactive
same,outcome,[15],inactive
same,outcome,[16],inactive
same,outcome,[17],inactive
same,outcome,[18],inactive
same,outcome,[19],inactive
same,outcome,[20],inactive
OCCOCCOCCO,outcome,[1],inactive
same,outcome,[2],inactive
same,outcome,[3],inactive
same,outcome,[5],inactive
same,outcome,[6],inactive
same,outcome,[7],inactive
same,outcome,[8],inactive
same,outcome,[9],inactive
same,outcome,[10],inactive
same,outcome,[11],inactive
same,outcome,[12],inactive
same,outcome,[13],inactive
same,outcome,[14],inactive
same,outcome,[15],inactive
same,outcome,[16],inactive
same,outcome,[17],inactive
same,outcome,[18],inactive
same,outcome,[19],inactive
same,outcome,[20],inactive
OCc1c[nH]c2ccccc12,outcome,[1],inactive
same,outcome,[2],inactive
same,outcome,[3],inactive
same,AC50,[5],3.97 µM (active)
same,AC50,[6],4.75 µM (active)
same,outcome,[7],inactive
same,outcome,[8],inactive
same,outcome,[9],inactive
same,outcome,[10],inactive
same,outcome,[11],inactive
same,outcome,[12],inactive
same,outcome,[13],inactive
same,AC50,[14],20 µM (active)
same,outcome,[15],inactive
same,outcome,[16],inactive
same,outcome,[17],inactive
same,outcome,[18],inactive
same,outcome,[19],inactive
same,outcome,[20],inactive
c1ccc2cc3ccccc3cc2c1,outcome,[1],inactive
same,outcome,[2],inactive
same,outcome,[3],inactive
same,outcome,[4],inactive
same,outcome,[5],inactive
same,outcome,[6],inactive
same,outcome,[7],inactive
same,outcome,[8],inactive
same,outcome,[9],inactive
same,outcome,[10],inactive
same,outcome,[11],inactive
same,outcome,[12],inactive
same,outcome,[13],inactive
same,outcome,[14],inactive
same,outcome,[15],inactive
same,outcome,[16],inactive
same,outcome,[17],inactive
same,outcome,[18],inactive
same,outcome,[19],inactive
same,outcome,[20],inactive

# Reference: PubChem BioAssay (EPA / NIEHS)
